Test results reported in ChEMBL document CHEMBL3433997, “St. Jude Leishmania screening dataset” (2016).

Each compound was assayed against Glucose transporter (Leishmania mexicana) (UniProt O61059) (assay: ST_JUDE_LEISH: Cytotoxicity at 2uM final concentration against transgenic Leishmania Mexicana promastigotes LmGT2 that are glucose transport deficient and complemented with the L. Mexicana glucose transporter 2. Activity is measured by DNA content using SYBR green in vitro).
Assay type: functional

Compound	inhibition [%]
O=C(Nc1cccc(-c2cccc(-c3nc4cc(C(F)(F)F)ccc4[nH]3)c2)c1)c1ccncc1	2.56
CC(C)CCCC(C)(C)NC[C@@H](O)[C@H](Cc1ccccc1)NC(=O)c1cc(NC(C)C)cc(N2CCCCS2(=O)=O)c1	-3.27
O=S(=O)(c1ccc(OCc2ccc(Cl)cc2)cc1)c1cc2c(c(-c3ccc(F)cc3)c1)CCN(CC1CC1)CC2	-0.48
CC(C)(C)c1ccc(OCC(=O)NC2CCN(c3ccnc4cc(Cl)ccc34)C2)cc1 (stereo not given)	-1.09
Cc1ccc(O)cc1Nc1ccnc2cc(-c3csc(CN4CCN(C)CC4)n3)ccc12	5.57
CC(C)CCN(Cc1cncn1Cc1cccc(C(F)(F)F)c1)C(=O)c1cncc(-c2ccccc2)c1	1.28
CC(=NNC(S)=NC(C)(C)C)c1ccccn1	49.6
CCN(CC)CCCn1c(N)c(-c2nc3ccccc3[nH]2)c2nc(C#N)c(C#N)nc21	4.63
O=C(Nc1ccc(-c2nc3ccccc3[nH]2)cc1)c1cccc(S(=O)(=O)N2CCOCC2)c1	4.05
Cc1cc(Nc2ccccc2)nc(Nc2ccccc2C)n1	0.47
CSCCCN1CCC(O)(c2ccc3oc(C(=O)Nc4ccc5sc(C)nc5c4)cc3c2)CC1	14.7
COc1ccc(CCn2c(=N)c(C(=O)NCc3ccc(C)cc3)cc3c(=O)n4ccccc4nc32)cc1	3.95
OCC1CCCCN1Cc1cccc(-c2cccc(-c3nc4ccccc4[nH]3)c2)c1 (stereo not given)	4.46
Cc1cccc(Nc2nccc(NCC(O)c3cccc(C(F)(F)F)c3)n2)c1 (stereo not given)	2.59
CC[C@@H]([C@@H](Cc1cc2ccccc2s1)C(=O)N[C@@H](CCCCNC(=O)OCc1ccccc1)C(=O)Nc1ccccn1)N(O)C=O	3.75
Cc1[nH]cnc1CSCCNC(=N)NCCCCCCCCNC(=N)NCCSCc1nc[nH]c1C	-0.05
COc1ccc2c(c1C1CCN(CCCCNC(=O)c3ccc(NC(=O)c4ccc(Cl)cc4)cc3)CC1)CCCC2	-1.07
NC(=O)c1cccc(C(=O)Nc2cccc(-c3cccc(-c4nc5ccccc5[nH]4)c3)c2)c1	4.03
Cc1ccc(NC(=O)c2ccc3nccnc3c2)cc1OC1CCN(Cc2ccc(F)cc2)CC1	10.5
O=C(/C=C/c1ccccc1Cl)Nc1ccc(Br)c(OCCN2CCN(CCN3CCCC3)CC2)c1	4.6

Compound	inhibition [%]
CCNC(=O)NC1CCN(Cc2c(-c3cccs3)nc3ccccc3c2C(=O)N[C@@H](C)C2CCCCC2)CC1	-0.86
O=C(NCC1CC1)C1Cc2c([nH]c3ccc(Br)cc23)C2(CCN(CCc3ccccc3)CC2)N1 (stereo not given)	1.33
CC(C)C1c2ccc(O)cc2CC2C(=O)N(C3CCCCC3)C(=O)N21 (stereo not given)	-0.94
CCN(CC)CCN(Cc1ccc(-c2ccc(C(F)(F)F)cc2)cc1)C(=O)Cn1c(CCc2cccc(F)c2F)nc(=O)c2sccc21	-0.22
Nc1ncc(-c2ccccc2)cc1-c1nc2cc(Cl)c(F)cc2[nH]1	3.16
CN(C)CCN(C)Cc1ccc(-c2cccc(NC(=O)c3cccc(C#N)c3)c2)cc1	8.24
COc1ccc2c(c1CNCCCCCCNCc1c(OC)ccc3c1CCCC3)CCCC2	7.55
O=S(=O)(NCCN1CCCC1)c1ccc(-c2ccc(CNCc3ccsc3)cc2)cc1	5.55
O=C(CCc1c[nH]cn1)Nc1cccc(-c2ccc(-c3nc4ccccc4[nH]3)cc2)c1	6.77
COc1cc(F)c2nccc([C@@H](O)CN3CCC(NCc4nc5cccc(F)c5[nH]4)CC3)c2c1	3.66
Cc1ccc2nc(N/C(N)=N/C(=O)NC3CCCCC3)nc(C)c2c1	2.16
COc1csc2cc(Br)ccc12	0.18
CCCCc1ccc(C(=O)Nc2ccc3nc(N4CCN(CC)CC4)cc(C)c3c2)cc1	-1.24
Cc1cc(CN2CC[C@H](NC(=O)c3ccc(Cl)c(Cl)c3)C2)ccc1OC1CCN(Cc2ccccc2)CC1	8.04
COc1ccc(C2=C(Nc3ccc4oc5ccccc5c4c3)c3ccccc3C2=O)cc1	0.33
Cc1ccc(Nc2nc(C)cc(Nc3cccc(C#N)c3)n2)cc1	16.3
Cc1cc(Cl)c(S(=O)(=O)NC(C)(C)C)cc1OCC(=O)NC1CCCCC1	0.34
Fc1ccc(COc2ccc(Nc3ncnc4ccc(I)cc34)cc2Cl)cc1	1.83
CC(=O)Nc1ncc(C(=O)Nc2cccc(-c3cccc(-c4nc5cccc(C)c5[nH]4)c3)c2)s1	2.45
COc1ccc(-c2cccc(NC(=O)c3cccc(C#N)c3)c2)cc1CN1CCCC1	5.27
